Holding throughout (assay): DAPPL (digital affinity profiling via proximity ligation, sequencing); 10 mM Tris-HCl pH 7.5, 50 mM NaCl, 1 mM DTT, 4% glycerol, room temperature, 30 min; GST-TFs on glutathione beads, 16-mer random dsDNA library, 0.1% formaldehyde crosslink after washing; high values mean tight binding
Conditions in all cases: protein: recombinant; tags: N-terminal GST; dsDNA, one strand shown

One test concerns the target T1, FLI1 (Homo sapiens, UniProt Q01543 1-452).
T1 sequence: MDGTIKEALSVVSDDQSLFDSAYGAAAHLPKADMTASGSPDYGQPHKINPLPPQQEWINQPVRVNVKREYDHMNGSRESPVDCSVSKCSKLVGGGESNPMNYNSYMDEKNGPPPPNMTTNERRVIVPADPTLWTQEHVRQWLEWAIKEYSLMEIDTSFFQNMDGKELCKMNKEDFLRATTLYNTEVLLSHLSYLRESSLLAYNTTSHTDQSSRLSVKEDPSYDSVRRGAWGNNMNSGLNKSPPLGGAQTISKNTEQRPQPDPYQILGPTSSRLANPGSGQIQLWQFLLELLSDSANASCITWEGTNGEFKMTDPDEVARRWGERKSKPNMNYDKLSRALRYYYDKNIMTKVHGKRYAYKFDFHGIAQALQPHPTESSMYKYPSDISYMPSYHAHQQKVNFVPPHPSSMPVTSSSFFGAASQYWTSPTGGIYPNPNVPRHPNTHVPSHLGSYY
The method, boiled down: (§1)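 Sequencing on an Illumina NextSeq500 followed washing, crosslinking with 0.1% formaldehyde, proximity ligation (BsaI/T4 ligase, 1 h, 37 °C) and PCR amplification of pools that had been incubated for 30 min at room temperature with 200 nmole of a random double-stranded 16-mer DNA library in Tris/NaCl/DTT/glycerol buffer. Each pool held DNA-barcoded human transcription factors, expressed in yeast as GST fusions and captured on glutathione beads, plus a tag-only sample. Binding signal is a hexamer's read frequency for a factor divided by its frequency in the tag-only sample.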

In the next test the target is T2, ELK1 (Homo sapiens, UniProt P19419 1-428).
T2 sequence: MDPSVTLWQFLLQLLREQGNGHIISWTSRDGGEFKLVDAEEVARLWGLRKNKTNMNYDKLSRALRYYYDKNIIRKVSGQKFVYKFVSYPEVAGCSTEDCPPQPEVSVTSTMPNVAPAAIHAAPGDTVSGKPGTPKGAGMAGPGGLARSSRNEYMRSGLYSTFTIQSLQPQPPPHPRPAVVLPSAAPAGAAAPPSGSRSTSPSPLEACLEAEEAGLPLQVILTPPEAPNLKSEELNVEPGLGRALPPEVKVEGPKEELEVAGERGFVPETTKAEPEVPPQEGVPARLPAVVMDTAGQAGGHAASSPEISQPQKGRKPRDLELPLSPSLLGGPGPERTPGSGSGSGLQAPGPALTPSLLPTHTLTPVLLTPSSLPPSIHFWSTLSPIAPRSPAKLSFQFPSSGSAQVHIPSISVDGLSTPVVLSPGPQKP
The method, boiled down:
as §1

A further test addresses T3, GABPA (Homo sapiens, UniProt Q06546 1-454).
T3 sequence: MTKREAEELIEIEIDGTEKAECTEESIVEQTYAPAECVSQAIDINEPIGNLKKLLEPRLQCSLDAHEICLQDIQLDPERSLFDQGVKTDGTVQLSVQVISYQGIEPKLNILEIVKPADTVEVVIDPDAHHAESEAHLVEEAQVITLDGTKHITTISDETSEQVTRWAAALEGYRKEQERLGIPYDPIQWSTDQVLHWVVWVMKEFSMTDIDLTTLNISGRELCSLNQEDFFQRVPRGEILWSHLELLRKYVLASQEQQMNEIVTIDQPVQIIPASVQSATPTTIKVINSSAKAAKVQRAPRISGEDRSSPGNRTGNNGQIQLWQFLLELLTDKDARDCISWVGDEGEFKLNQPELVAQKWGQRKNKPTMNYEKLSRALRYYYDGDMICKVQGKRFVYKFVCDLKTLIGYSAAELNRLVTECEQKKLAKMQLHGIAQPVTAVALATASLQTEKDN
The essentials: as §1

The target of another test is T4, ERG (Homo sapiens, UniProt P11308 1-479).
T4 sequence: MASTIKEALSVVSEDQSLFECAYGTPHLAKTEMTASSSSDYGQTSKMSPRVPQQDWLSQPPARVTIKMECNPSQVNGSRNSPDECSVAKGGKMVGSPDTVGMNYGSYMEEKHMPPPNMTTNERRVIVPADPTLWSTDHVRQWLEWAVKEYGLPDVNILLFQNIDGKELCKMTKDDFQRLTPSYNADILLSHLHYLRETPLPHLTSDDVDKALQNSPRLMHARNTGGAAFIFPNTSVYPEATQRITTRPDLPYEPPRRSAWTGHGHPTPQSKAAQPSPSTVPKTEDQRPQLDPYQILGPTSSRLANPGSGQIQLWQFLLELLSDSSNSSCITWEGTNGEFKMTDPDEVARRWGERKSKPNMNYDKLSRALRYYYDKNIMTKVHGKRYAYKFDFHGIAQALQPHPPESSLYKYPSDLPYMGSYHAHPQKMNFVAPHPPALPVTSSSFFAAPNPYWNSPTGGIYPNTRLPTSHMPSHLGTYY
The method, boiled down:
as §1

A further test has as its target T5, EHF (Homo sapiens, UniProt Q9NZC4 1-300).
T5 sequence: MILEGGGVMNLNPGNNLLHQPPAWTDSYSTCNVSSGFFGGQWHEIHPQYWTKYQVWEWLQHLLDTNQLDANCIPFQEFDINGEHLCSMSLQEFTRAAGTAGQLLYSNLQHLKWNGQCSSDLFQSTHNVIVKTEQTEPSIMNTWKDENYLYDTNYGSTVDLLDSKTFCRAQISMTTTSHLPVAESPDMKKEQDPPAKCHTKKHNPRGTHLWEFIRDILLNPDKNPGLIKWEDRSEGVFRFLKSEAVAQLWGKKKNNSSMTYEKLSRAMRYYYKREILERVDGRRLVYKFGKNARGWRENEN
The method, boiled down:
as §1

The target of the next test is SPI1 (Homo sapiens, UniProt P17947 1-270). The method, boiled down: as §1
The next test has as its target SPIB (Homo sapiens, UniProt Q01892 1-262). The method, boiled down: as §1
The target of a further test is T6, FEV (Homo sapiens, UniProt Q99581 1-238).
T6 sequence: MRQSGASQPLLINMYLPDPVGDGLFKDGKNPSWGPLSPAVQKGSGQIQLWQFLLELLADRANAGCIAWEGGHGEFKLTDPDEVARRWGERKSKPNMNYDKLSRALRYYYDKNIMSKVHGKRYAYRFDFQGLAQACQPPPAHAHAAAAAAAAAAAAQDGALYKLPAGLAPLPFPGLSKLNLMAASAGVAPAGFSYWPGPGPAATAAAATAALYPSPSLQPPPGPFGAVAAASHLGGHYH
The essentials: as §1

The next test addresses ETV5 (Homo sapiens, UniProt P41161 1-510). The method, boiled down: as §1
Another test addresses T7, SPIC (Homo sapiens, UniProt Q8N5J4 1-248).
T7 sequence: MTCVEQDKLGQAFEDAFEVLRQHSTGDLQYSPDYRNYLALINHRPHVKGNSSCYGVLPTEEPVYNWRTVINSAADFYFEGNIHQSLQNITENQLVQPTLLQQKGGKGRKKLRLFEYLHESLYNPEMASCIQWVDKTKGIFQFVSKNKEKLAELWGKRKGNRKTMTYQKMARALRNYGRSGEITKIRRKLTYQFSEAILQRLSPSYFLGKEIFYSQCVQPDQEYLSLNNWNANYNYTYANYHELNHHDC
The essentials:
as §1

Another test concerns the target ELF4 (Homo sapiens, UniProt Q99607 1-663). The method, boiled down:
as §1

A further test deals with ETV1 (Homo sapiens, UniProt P50549 1-477). The method, boiled down: as §1
Sequence of ETV1 (P50549 whole entry): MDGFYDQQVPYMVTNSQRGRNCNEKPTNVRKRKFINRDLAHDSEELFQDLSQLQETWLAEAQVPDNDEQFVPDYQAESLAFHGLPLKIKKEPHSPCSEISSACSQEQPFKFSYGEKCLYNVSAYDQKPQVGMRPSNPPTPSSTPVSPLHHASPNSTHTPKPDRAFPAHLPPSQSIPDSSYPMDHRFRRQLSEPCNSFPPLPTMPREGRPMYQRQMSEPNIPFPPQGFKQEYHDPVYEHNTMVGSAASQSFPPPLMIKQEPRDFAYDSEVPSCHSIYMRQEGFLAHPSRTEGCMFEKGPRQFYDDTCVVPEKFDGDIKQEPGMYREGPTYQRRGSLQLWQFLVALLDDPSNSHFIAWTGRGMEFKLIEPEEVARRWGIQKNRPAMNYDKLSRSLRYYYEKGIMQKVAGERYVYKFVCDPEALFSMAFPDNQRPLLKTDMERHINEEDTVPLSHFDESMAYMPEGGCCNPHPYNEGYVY
The next test has as its target T8, ERF (Homo sapiens, UniProt P50548 1-548).
T8 sequence: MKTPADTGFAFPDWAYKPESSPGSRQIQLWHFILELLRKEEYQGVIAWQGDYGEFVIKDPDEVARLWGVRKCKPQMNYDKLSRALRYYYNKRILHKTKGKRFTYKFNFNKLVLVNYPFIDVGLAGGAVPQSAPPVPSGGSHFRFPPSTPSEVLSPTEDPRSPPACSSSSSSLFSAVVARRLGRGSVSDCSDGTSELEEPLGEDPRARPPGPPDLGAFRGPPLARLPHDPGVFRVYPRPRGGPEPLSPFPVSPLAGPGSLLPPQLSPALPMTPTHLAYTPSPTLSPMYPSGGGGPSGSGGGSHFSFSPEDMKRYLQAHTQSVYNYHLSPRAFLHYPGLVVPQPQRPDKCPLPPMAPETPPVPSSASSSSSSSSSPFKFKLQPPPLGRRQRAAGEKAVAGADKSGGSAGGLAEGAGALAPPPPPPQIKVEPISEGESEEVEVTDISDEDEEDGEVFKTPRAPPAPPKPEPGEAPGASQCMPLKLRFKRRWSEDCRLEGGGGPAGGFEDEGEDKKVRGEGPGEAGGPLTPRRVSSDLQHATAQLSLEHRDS
The essentials:
as §1

A further test concerns the target T9, ETV3L (Homo sapiens, UniProt Q6ZN32 1-361).
T9 sequence: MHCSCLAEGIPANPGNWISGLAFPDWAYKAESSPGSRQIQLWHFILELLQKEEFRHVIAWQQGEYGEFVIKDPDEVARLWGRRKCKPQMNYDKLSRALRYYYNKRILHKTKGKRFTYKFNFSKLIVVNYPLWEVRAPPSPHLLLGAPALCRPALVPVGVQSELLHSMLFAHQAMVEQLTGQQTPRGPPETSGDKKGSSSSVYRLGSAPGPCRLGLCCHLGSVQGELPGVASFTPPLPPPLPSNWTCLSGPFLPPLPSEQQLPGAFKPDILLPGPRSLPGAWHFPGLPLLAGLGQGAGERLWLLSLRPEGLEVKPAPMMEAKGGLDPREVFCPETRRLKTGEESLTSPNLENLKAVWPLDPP
The essentials: as §1

A further test deals with T10, ETS2 (Homo sapiens, UniProt P15036 1-469).
T10 sequence: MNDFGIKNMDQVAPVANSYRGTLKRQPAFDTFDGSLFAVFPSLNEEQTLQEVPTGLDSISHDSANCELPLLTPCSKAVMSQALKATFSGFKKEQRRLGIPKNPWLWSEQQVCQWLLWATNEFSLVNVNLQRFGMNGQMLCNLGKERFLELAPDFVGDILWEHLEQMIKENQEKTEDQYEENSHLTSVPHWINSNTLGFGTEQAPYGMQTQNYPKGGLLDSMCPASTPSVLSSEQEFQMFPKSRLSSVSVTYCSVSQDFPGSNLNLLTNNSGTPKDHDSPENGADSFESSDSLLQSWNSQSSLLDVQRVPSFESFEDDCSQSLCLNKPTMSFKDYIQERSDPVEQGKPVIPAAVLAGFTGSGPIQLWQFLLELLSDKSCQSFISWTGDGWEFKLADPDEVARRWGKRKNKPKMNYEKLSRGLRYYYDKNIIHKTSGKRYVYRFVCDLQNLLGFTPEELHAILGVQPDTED
The method, boiled down:
as §1

Another test has as its target T11, ELF5 (Homo sapiens, UniProt Q9UKW6-2 1-255).
T11 sequence: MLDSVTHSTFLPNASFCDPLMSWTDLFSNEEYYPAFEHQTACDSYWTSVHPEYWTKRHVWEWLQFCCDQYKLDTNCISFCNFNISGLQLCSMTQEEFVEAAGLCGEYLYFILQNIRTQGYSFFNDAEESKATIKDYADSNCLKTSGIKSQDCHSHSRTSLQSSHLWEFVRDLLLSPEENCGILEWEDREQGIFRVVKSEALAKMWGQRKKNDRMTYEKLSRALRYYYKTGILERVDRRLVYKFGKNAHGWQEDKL
The essentials:
as §1

Another test addresses T12, ETV3 (Homo sapiens, UniProt P41162-2 1-143).
T12 sequence: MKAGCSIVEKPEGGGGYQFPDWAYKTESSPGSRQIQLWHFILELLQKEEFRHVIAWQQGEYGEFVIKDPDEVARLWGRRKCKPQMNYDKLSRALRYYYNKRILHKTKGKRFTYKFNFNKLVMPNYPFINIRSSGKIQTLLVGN
The method, boiled down:
as §1

In the next test the target is ELF1 (Homo sapiens, UniProt P32519 1-619). The essentials: as §1
Sequence of ELF1 (P32519 whole entry): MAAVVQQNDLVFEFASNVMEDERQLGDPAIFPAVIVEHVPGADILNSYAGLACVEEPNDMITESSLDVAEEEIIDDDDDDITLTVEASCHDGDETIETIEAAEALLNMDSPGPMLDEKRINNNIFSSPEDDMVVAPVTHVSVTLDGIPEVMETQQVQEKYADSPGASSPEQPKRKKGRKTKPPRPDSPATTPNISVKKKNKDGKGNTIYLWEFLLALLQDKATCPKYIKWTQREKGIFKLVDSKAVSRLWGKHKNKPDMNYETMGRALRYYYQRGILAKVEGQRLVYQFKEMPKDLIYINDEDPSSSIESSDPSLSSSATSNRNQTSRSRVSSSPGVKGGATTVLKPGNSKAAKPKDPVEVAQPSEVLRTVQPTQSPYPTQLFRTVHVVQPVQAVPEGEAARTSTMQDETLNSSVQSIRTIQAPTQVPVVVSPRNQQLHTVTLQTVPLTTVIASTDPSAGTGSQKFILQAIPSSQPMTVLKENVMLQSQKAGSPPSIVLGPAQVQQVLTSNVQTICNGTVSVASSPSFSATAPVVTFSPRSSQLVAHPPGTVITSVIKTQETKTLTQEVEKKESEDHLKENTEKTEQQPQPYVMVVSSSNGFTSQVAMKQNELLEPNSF

Sequence of ETV5 (P41161 whole entry): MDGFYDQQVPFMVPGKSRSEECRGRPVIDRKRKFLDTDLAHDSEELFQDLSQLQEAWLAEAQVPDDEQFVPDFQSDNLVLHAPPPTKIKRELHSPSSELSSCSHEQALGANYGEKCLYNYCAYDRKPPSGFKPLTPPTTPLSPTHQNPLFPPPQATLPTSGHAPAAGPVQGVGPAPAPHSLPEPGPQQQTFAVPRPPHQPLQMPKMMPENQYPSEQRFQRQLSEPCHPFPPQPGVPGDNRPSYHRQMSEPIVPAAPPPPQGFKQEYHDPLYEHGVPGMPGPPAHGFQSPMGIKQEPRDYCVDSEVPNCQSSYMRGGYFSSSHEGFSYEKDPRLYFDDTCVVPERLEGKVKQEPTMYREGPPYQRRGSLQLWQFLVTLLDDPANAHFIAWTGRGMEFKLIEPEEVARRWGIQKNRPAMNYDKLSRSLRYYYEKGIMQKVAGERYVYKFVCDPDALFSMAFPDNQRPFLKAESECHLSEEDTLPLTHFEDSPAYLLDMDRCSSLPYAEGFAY
Sequence of SPIB (Q01892 whole entry): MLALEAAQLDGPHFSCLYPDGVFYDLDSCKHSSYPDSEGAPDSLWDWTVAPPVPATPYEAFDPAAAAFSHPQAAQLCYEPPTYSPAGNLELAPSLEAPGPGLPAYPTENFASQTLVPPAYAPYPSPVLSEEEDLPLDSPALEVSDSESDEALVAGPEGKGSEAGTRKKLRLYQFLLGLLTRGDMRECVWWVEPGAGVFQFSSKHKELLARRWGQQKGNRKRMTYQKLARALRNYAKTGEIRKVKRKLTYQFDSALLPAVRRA
Sequence of ELF4 (Q99607 whole entry): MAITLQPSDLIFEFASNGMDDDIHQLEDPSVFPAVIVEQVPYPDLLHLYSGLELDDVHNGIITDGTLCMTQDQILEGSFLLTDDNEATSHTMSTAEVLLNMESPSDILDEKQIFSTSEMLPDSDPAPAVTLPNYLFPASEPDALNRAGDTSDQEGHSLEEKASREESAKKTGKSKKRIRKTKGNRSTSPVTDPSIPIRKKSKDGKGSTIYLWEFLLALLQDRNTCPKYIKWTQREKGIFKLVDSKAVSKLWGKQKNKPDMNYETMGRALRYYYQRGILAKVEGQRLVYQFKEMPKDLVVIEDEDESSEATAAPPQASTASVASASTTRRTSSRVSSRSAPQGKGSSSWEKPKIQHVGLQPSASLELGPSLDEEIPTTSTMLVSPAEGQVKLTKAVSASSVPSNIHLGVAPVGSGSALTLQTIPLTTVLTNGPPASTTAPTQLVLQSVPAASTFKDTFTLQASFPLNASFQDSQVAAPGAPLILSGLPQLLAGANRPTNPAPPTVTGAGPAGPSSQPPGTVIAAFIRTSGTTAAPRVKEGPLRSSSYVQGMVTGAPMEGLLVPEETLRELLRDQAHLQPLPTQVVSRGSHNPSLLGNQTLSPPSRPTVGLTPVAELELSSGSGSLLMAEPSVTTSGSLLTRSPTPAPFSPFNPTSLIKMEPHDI

In the case of TGGTGC, the binding signal was 1.12 fold enrichment (6-mer frequency, TF over GST control) with FLI1; 1.14 fold enrichment (6-mer frequency, TF over GST control) with ELK1; 1.1 fold enrichment (6-mer frequency, TF over GST control) with GABPA; 1.16 fold enrichment (6-mer frequency, TF over GST control) with ERG; 1.15 fold enrichment (6-mer frequency, TF over GST control) in the test with EHF; 1.12 fold enrichment (6-mer frequency, TF over GST control) with SPI1. In addition, the binding signal with SPIB is 1.06 fold enrichment (6-mer frequency, TF over GST control); with FEV, 1 fold enrichment (6-mer frequency, TF over GST control); with ETV5 it was 1.1 fold enrichment (6-mer frequency, TF over GST control); with SPIC, 1.14 fold enrichment (6-mer frequency, TF over GST control); with ELF4, 1.07 fold enrichment (6-mer frequency, TF over GST control); with ETV1, 1.06 fold enrichment (6-mer frequency, TF over GST control). Moreover, the binding signal with ERF was 1.11 fold enrichment (6-mer frequency, TF over GST control); with ETV3L, 1.05 fold enrichment (6-mer frequency, TF over GST control); in the test with ETS2, 1.01 fold enrichment (6-mer frequency, TF over GST control); with ELF5, 1.02 fold enrichment (6-mer frequency, TF over GST control); with ETV3, 1.17 fold enrichment (6-mer frequency, TF over GST control).
In the case of CATCCA, the binding signal with FLI1 was 1.01 fold enrichment (6-mer frequency, TF over GST control); with ELK1 it was 1.06 fold enrichment (6-mer frequency, TF over GST control); with ELF1 it was 1.02 fold enrichment (6-mer frequency, TF over GST control); with SPIB, 1 fold enrichment (6-mer frequency, TF over GST control); in the test with ETV5, 1.01 fold enrichment (6-mer frequency, TF over GST control); with SPIC, 1.05 fold enrichment (6-mer frequency, TF over GST control). For the same sequence, the binding signal is 1.02 fold enrichment (6-mer frequency, TF over GST control) in the test with ELF4 and 1.01 fold enrichment (6-mer frequency, TF over GST control) with ERF.

The values above are taken from publication PMC7862700, “An all-to-all approach to the identification of sequence-specific readers for epigenetic DNA modifications on cytosine”.
